According to PubChem BioAssay (NCATS):
Several values for one entry are separate records, joined by “and”; a condition that tells them apart may be missing. Equal values may be shown once. Inconclusive results are not listed. Where a call stands in place of a potency, no number is given. Activity calls are given as the source filed them. The call rests on the fitted dose curve; in most records, active means well fitted inhibition curve with a large enough effect; inconclusive means small, poorly fitted or top-dose-only effect; inactive means flat fitted curve, though single readings scatter.

The compounds below were run against Glutathione peroxidase 1 (Homo sapiens) (UniProt P07203) (assay: Primary qHTS Assay for Inhibitors of Recombinant Selenoprotein Glutathione Peroxidase 1 (GPX1) (AID 1845191; further: nearly all actives have a fitted effect of over 65% in size)). Conditions: recombinant GPX1, GR-coupled NADPH fluorescence, 15 min; series mostly up to 48.8 µM.
Chain of Glutathione peroxidase 1 (Homo sapiens) (P07203 whole entry, looked up): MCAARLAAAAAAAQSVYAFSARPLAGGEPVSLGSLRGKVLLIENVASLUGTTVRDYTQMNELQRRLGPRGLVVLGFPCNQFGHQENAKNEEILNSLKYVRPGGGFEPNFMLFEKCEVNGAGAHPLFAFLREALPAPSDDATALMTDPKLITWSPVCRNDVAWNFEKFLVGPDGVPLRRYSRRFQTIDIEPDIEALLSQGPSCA
Method in brief: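 GPX1 10 nM, GR 100 nM, GSH 1 mM, NADPH 0.5 mM, CHP 0.5 mM (final). 30-min cpd preincubation, RT. Ex340/Em450 read t=0, t=15 min.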
Potency means the concentration at half of the fitted maximal effect.

Structure (SMILES) | Potency
CC1=C(C)C(=O)OC(C(C)C2C(O)CC3C4C5OC5C5(O)CC(OC6OC(CO)C(O)C(O)C6O)CC(O)C5(C)C4CCC32C)C1 (stereo not given) | inactive
CC12CCC3c4ccc(O)cc4CCC3C1CCC2OC1OC(C(=O)O)C(O)C(O)C1O (stereo not given) | inactive
COC1=CC(=O)C[C@@H](C)[C@]12Oc1cc(OC)cc(OC)c1C2=O | inactive
CC(=O)N(CC(C)C(=O)O)c1c(I)cc(I)c(N)c1I (stereo not given) | inactive
CC1CCC2(C)C(CC(O)C(O)C23CO3)C1(C)CCC1=CC(O)OC1=O (stereo not given) | inactive
COc1cc([C@H]2OC[C@@H]3[C@@H](c4ccc(O[C@@H]5O[C@H](CO)[C@@H](O)[C@H](O)[C@H]5O)c(OC)c4)OC[C@]23O)ccc1O | inactive
CO/N=C(/C(=O)N[C@@H]1C(=O)N2C(C(=O)O)=C(CSC(=O)c3ccco3)CS[C@H]12)c1csc(N)n1 | 8.06 µM (active) and 7.18 µM (active)
C[C@H]1CN(C[C@H](Cc2ccccc2)C(=O)NCC(=O)O)CC[C@@]1(C)c1cccc(O)c1 | inactive
CC(=O)O[C@H]1[C@H](Oc2ccccc2COC(=O)C2(O)C=CCCC2=O)O[C@H](CO)[C@@H](O)[C@@H]1O (stereo not given in full) | inactive
CC1CCCC2OC2C(=O)c2c(O)cc(O)cc2CC(=O)O1 (stereo not given) | inactive
CN1C(=O)c2ccccc2NC(=O)[C@]12O[C@@H]2c1cccc(O)c1 | inactive
COc1ccc(C(O[C@@H]2O[C@H](CO)[C@@H](O)[C@H](O)[C@H]2O)C(CO)Oc2ccc(/C=C/CO)cc2OC)cc1O (stereo not given in full) | inactive
CC(C)[C@@H](C)/C=C/[C@@H](C)[C@H]1CC[C@H]2C3=CC=C4C[C@@H](O)CC[C@]4(C)[C@H]3CC[C@]12C | inactive
Cc1cccc(-c2[nH]c(CNc3ccccc3F)nc2-c2ccc3ncnn3c2)n1 | inactive
c1ccc(Cc2ncc3c(n2)CCNCC3)cc1 | inactive
O=C(/C=C/c1ccccc1)OCC1=CC[C@@H]2C(C(=O)O)=CO[C@@H](O[C@@H]3O[C@H](CO)[C@@H](O)[C@H](O)[C@H]3O)[C@H]12 | inactive
CC(O)C(O)/C=C/C=C/C(=O)O[C@@H]1C=C2COC(=O)[C@]2(O)[C@@]2(C)CCCC(C)(C)C12 (stereo not given in full) | inactive
C=C/C=C/[C@@H]1OC[C@H](/C=C/C=C/C)[C@H]1O | inactive
N#Cc1ccc2[nH]c(O)c(-c3ccc(CN4CCOCC4)cn3)c2c1 | inactive
O=C1CC(c2ccc([N+](=O)[O-])cc2)=NN1c1ccccc1 | inactive
